PubChem BioAssay
Calls of active or inactive are those of the source.

Key:
[1] = A549 cell viability effects, profiling panel, calcein-AM fluorescence, 48 h, basal (AID 1162); details: higher = more signal
[2] = adipocyte viability effects, profiling panel, cell-based, 3T3-L1 adipocytes, calcein-AM fluorescence, 48 h, basal (AID 1163); details: 3T3-L1 adipocytes viability, higher = more signal
[3] = HepG2 cell viability effects, profiling panel, calcein-AM fluorescence, 48 h, basal (AID 1164); details: higher = more signal
[4] = MM1S cell viability effects, profiling panel, calcein-AM fluorescence, 48 h, basal (AID 1165); details: higher = more signal;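 further: viability of MM1S multiple myeloma cells under basal unstimulated conditions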
[5] = basal RPMI8226 viability, no added stimulus, profiling panel, cell-based, calcein-AM fluorescence, 48 h, PK04 Diversity Set (AID 1166); details: RPMI8226 myeloma viability, higher = more signal;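 further: cells grown under basal conditions without added stimulus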
[6] = basal HepG2 mitochondrial membrane potential changes, profiling panel, cell-based, JC-1 fluorescence, 24 h, 100 nL compound (AID 1167); details: higher = more signal
[7] = basal 3T3-L1 adipocyte mitochondrial potential changes, profiling panel, cell-based, JC-1 fluorescence, 3T3-L1 adipocytes, 24 h, 100 nL compound (AID 1168); details: JC-1 mitochondrial fluorescence, higher = more signal, called active from +8 up or from −8 down
[8] = basal RPMI8226 mitochondrial membrane potential changes, profiling panel, cell-based, JC-1 fluorescence, 24 h, 100 nL compound (AID 1169); details: RPMI8226 myeloma, JC-1 mitochondrial potential fluorescence, higher = more signal
[9] = basal MM1S mitochondrial membrane potential changes, profiling panel, cell-based, JC-1 fluorescence, 24 h, 100 nL compound (AID 1170); details: higher = more signal
[10] = A549 lung cancer cell viability effects, profiling panel, resazurin fluorescence, 24 h, PK04 Diversity Set (AID 1171); details: higher = more signal, called active from +8 up or from −8 down
Further: test concentration not given here.

Structure (SMILES)	z-score [1]	z-score [2]	z-score [3]	z-score [4]	z-score [5]	z-score [6]	z-score [7]	z-score [8]	z-score [9]	z-score [10]
CCOC(=O)C[C@H]1[C@H](OC(=O)c2cc3ccccc3oc2=O)[C@@H](NC(=O)c2ccc3ccccc3n2)c2cc(OCCCO)ccc2N1C(=O)c1ccccc1	0.321	2.22	0.11	0.204	-0.785	-0.187	-0.408 (inactive)	-0.264	-0.0996	-0.881 (inactive)
CC(C)=CCCC(C)=CCON=C1[C@H]2CCn3c(=O)n(C)c(=O)n3[C@H]2[C@H](O)[C@@H]2O[C@H]12	0.717	-0.326	1.11	0.114	-0.183	0.46	-0.14 (inactive)	-0.2	-0.731	-0.83 (inactive)
CO[C@@H]1COC(=O)[C@@H]2CCCN2C(=O)[C@@H](C)COC(=O)[C@H](COCc2ccccc2)NC(=O)CC=C[C@H]1C	-0.427	0.169	-1.5	-0.329	-0.0455	-0.152	-1.02 (inactive)	-0.156	-0.683	-0.366 (inactive)
CC1(C)OCC(C(O)C2=CCCCC2=O)CO1 (stereo not given)	-0.423	1.76	0.588	-0.402	-0.999	1.28	-0.0827 (inactive)	-0.606	0.724	-0.939 (inactive)
CC(C)=NOCc1ccc(-c2cc(-c3ccccc3)no2)cc1	0.947	0.0379	0.433	0.283	-1.14	-0.49	-0.618 (inactive)	0.825	-0.152	-0.589 (inactive)
CCN1C(=O)[C@H]2[C@H]3[C@H](O)[C@H](O)CC(=NOCc4ccccc4)[C@H]3CC[C@H]2C1=O	-0.803	-0.0387	-0.228	-0.463	-0.644	-1.13	-1.37 (inactive)	0.462	0.515	-0.0275 (inactive)
COc1ccc(COC(=O)NN=C2C[C@@H](O)[C@@H](O)[C@@H]3[C@@H]4C(=O)N(Cc5ccc6c(c5)OCO6)C(=O)[C@@H]4CC[C@@H]23)cc1	0.378	1.11	-0.273	-0.652	-0.0219	0.621	1.04 (inactive)	-0.3	-1.61	0.0201 (inactive)
COc1ccc(O[C@H]2C=C[C@@H](c3ccccc3)O[C@@H]2COC(=O)CCC(C)=NOC[C@@H](C)[C@H](OCc2ccccc2)C(C)C)cc1	-0.0801	0.13	-0.442	-0.0358	-1.02	0.577	-1.61 (inactive)	0.815	-0.146	1 (inactive)
C=COC[C@H]1CN2[C@@H](CC[C@@H](C)[C@@H]2c2ccc(Br)cc2)C(=O)O1	0.197	0.34	1.3	0.48	-0.228	0.244	1.39 (inactive)	-0.56	0.252	-0.0242 (inactive)
CC(=O)C[C@H](O)[C@@H](NC(=O)OC(C)(C)C)C(C)C	0.143	0.819	0.0838	-0.476	-0.531	-0.538	-0.0163 (inactive)	-0.545	-0.347	-0.289 (inactive)
COC(=O)[C@H](C)NC(=O)[C@@H](C)CO	-0.562	0.945	-0.524	0.363	-1.21	-0.355	-0.0968 (inactive)	-0.04	0.384	-0.939 (inactive)
CC(C)[C@H](NC(=O)OC(C)(C)C)[C@@H](O)CC(=O)OC(C)(C)C	0.403	1.24	0.026	0.793	-0.229	0.251	-0.689 (inactive)	0.62	1.06	-1.54 (inactive)
C[C@@H]1C=CCC(=O)OC[C@H](C)C(=O)N[C@@H](C)C(=O)OC1	0.195	-0.112	-0.532	-0.131	-0.275	0.391	-0.871 (inactive)	-0.0436	-1.26	0.156 (inactive)
CCN1C(=O)[C@H]2[C@H]3[C@H](O)[C@H](O)CC(=NOCC=C(C)CCC=C(C)C)[C@H]3CC[C@H]2C1=O	-0.107	0.393	-0.118	0.805	0.169	-0.702	0.0735 (inactive)	0.568	0.0613	-1.01 (inactive)
C[C@@H]1CCC2C(=O)N(Cc3ccccc3)C[C@@H](O)CN2[C@H]1c1ccc(Br)cc1 (stereo not given in full)	0.247	0.13	0.229	0.314	0.447	0.687	0.303 (inactive)	-0.878	1.35	0.269 (inactive)
COCCCNC(=O)[C@@]1(CCS(=O)(=O)c2ccccc2)N=C(c2ccc(OCCCO)cc2)O[C@H]1c1ccccc1	2.27	0.217	1.84	-0.345	-0.193	0.887	-0.468 (inactive)	0.243	0.508	0.486 (inactive)
CN(C)CCCNC(=O)[C@@H]1c2ccccc2C(=O)N(Cc2cc(F)cc(C(F)(F)F)c2)[C@H]1c1ccc(CO)cc1	-0.276	0.239	-0.318	0.137	0.606	1.3	-0.557 (inactive)	0.735	-0.195	0.0923 (inactive)
COC(=O)c1c(CC[C@@H](CO)NC(=O)N[C@H](Cc2ccccc2)Cn2cc(-c3ccccc3N)nn2)oc(C(C)=O)c1C(=O)OC	0.238	0.475	0.169	-0.0234	0.229	-0.864	-0.474 (inactive)	-0.415	0.65	-0.0935 (inactive)
CCOC(=O)[C@H](CC(C)C)NC(=O)CCC1CC(OC(=O)NCc2cccc3ccccc23)CC2(CCCC(COC(=O)NCCN3CCOCC3)O2)O1 (stereo not given in full)	0.609	0.0174	-0.667	0.109	-0.275	-0.084	-1.16 (inactive)	-0.268	-0.166	1.29 (inactive)
COC(=O)[C@H](C)NC(=O)CCC1CC(OC(=O)NCc2cccc3ccccc23)CC2(CCCC(COC(=O)NCC3CCCCC3)O2)O1 (stereo not given in full)	-0.332	-0.687	0.385	-0.875	0.913	1.38	-0.477 (inactive)	-0.188	-0.652	0.458 (inactive)
CO[C@@H]1COC(=O)CCC[C@@H](C)[C@H](OC)COC(=O)[C@H](Cc2ccccc2)NC(=O)CC=C[C@H]1C	0.0498	0.134	-0.829	0.355	-1.25	2.07	-1.18 (inactive)	0.256	-0.479	0.451 (inactive)
CCN(CC)c1ccc(N2CC=CC34O[C@@H]5/C=C\CCC(C)OC(=O)C5[C@H]3C(=O)N(CCCO)[C@@H]4C2=O)cc1 (stereo not given in full)	0.28	0.782	0.109	1.09	0.264	-0.356	0.0214 (inactive)	-0.245	1.18	-0.38 (inactive)
CO[C@H]1COC(=O)[C@H](C)NC(=O)[C@@H](C)COC(=O)CC=C[C@@H]1C	-0.0101	0.0176	-0.368	-0.303	0.693	-0.176	-1.32 (inactive)	-0.282	-0.863	-0.162 (inactive)
COCCNC(=O)OCC1CCCC2(CC(OC(=O)NCCc3ccc(F)cc3)CC(CCC(=O)N[C@@H](C)C(=O)OC)O2)O1 (stereo not given in full)	1.26	-0.144	0.0479	-0.491	0.253	-0.198	0.836 (inactive)	-0.156	-1	1.06 (inactive)
COc1ccc([Si](C)(C)[C@@H]2[C@@H](CC(=O)N3CCC[C@H]3CO)O[C@]3(C(=O)N(Cc4cccc(N5CCC5=O)c4)c4ccccc43)[C@H]2C)cc1	-0.208	-1.34	-4.16	-2.71	-4.33	-0.729	0.999 (inactive)	-1	-2.19	-1.39 (inactive)
COc1ccc(O[C@H]2C=C[C@@H](c3ccccc3)O[C@@H]2CON=C[C@@H](C)[C@H](OCc2ccccc2)C(C)C)cc1	0.688	-0.106	1.7	0.553	-0.903	0.46	0.732 (inactive)	-0.0803	-0.486	-0.463 (inactive)
COCCOC(=O)N1C(=O)[C@@]2(c3cc(C#CC4(O)CCCCCC4)ccc31)[C@H](c1ccc(OCCO)cc1)N1[C@H](c3ccccc3)[C@H](c3ccccc3)OC(=O)[C@H]1[C@@H]2C(=O)NC[C@H](O)c1ccccc1	0.358	1.62	-0.063	-1.25	-1.84	-1.67	0.0493 (inactive)	-0.924	-1.47	0.702 (inactive)
COCCOC(=O)N1C(=O)[C@@]2(c3cc(C#CCNC(N)=O)ccc31)[C@H](c1ccc(O)cc1)N1[C@H](c3ccccc3)[C@H](c3ccccc3)OC(=O)[C@H]1[C@@H]2C(=O)N1CCCCCCC1	-0.55	0.012	-0.49	-0.441	0.0294	-1.85	-0.731 (inactive)	0.399	0.298	0.215 (inactive)
COc1ccc(O[C@@H]2[C@H](O)CO[C@H]2C=CC#Cc2ccccc2)cc1	-0.128	0.392	0.0395	-2.54	-0.0849	-0.445	-0.403 (inactive)	0.617	0.113	0.357 (inactive)
